Bioassay records from PubChem.
Only some compounds are listed: those with a hit (about 4.8% of all), similar ones and a draw of the others.
DAX1 inh-1 – inhibitors of human orphan nuclear receptor DAX1 (NR0B1); P51843; HEK293 Gal4-DAX1 luciferase reporter, luminescence; inhibition, % at 6.75 µM; 340,000 tested, 0.99% active; AID 504766;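 active means inhibition above the mean over all tested compounds plus 3 SD, cut at about 4.2% in these data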;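 further: 0% = DAX1-transfected cells with DMSO and 100% = empty-vector control cells with DMSO; inhibition shows as a rise in luminescence from relieved DAX1 repression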
Target sequence (P51843 207-470 limits assumed): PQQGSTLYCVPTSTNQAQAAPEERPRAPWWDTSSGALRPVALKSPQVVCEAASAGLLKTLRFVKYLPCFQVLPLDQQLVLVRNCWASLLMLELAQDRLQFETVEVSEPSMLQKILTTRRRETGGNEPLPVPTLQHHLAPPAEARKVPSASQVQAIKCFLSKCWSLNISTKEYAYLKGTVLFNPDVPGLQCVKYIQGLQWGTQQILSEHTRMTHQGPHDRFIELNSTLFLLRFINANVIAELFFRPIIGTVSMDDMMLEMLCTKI
hcDAF-12 act – H. contortus DAF-12 activation, primary screen; activation, % at 6.8 µM; HEK293 hcDAF-12 lit1-tk-luc reporter, luminescence; 0% DMSO, 100% Δ7-dafachronic acid; 370,000 tested, 1.4% active;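 active means activation above the mean of all tested compounds plus 3 SD, cut at about 5.5% in these data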;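 further: 100% = response to 3 µM Δ7-dafachronic acid high control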
DAX1 inh-2 – DAX1 (NR0B1) inhibition, primary screen. AID 652010. inhibition, % at 6.8 µM. HEK293T StAR-luciferase reporter, SF-1/DAX-1 repression relief. 370,000 tested, 1.1% active;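 active means inhibition above the mean over all tested compounds plus 3 SD, cut at about 3.6% in these data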;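 further: 0% = DAX-1 cells with DMSO and 100% = cells lacking DAX-1 with DMSO; higher inhibition means more luminescence from relief of DAX-1 repression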
hgDAF12 agonist – agonists of H. glycines DAF-12 nuclear receptor | activation, % at 6.8 µM | HEK293 GAL4-hgDAF12 UAS-luciferase reporter, agonist luminescence; normalized to butyrate control | 370,000 tested, 1.8% active;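 active means activation above a cutoff set at the mean of all screened compounds plus 3 SD, cut at about 10% in these data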;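 further: 0% = DMSO wells and 100% = sodium butyrate wells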
SMARCA2 activ – increases SMARCA2 function in MMTV reporter cells. activation, % at 9.1 µM. MG213 cells, MMTV-luciferase reporter, dexamethasone, overnight. 370,000 tested, 1% active; in the data active means activation above about 7.8%;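 further: 0% = vehicle wells and 100% = reference activator wells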
ssDAF12 agonist – S. stercoralis DAF-12 activation, primary screen; HEK293 ssDAF-12/GRIP1 lit1-tk-luc reporter, luminescence; % of 3 µM dafachronic acid response; activation, % at 6.8 µM; 370,000 tested, 1% active;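 active means activation above the mean over all tested compounds plus 3 SD, cut at about 0.9% in these data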;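 further: 0% = DMSO-only wells and 100% = 3 µM delta7-dafachronic acid wells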
An asterisk follows results filed as active; . = no result shown.

SMILES	DAX1 inh-1	hcDAF-12 act	DAX1 inh-2	hgDAF12 agonist	SMARCA2 activ	ssDAF12 agonist
CCc1cc2c(=O)c(-c3nc4ccccc4[nH]3)coc2c(CN2CCCCC2C)c1O (stereo not given)	4.6*	-1	-1	0	0	-2
O=C(Nc1ccc(Cl)cc1)O[C@@H]1CC[C@@]23CCCN2C(=O)CCC[C@H]3C1	.	-3	.	-2	.	-2
O=C(Nc1ccc(Cl)cc1)Nc1ccccn1	4	4	1	12*	1	0
Cc1ccc(OCc2nnc(SCC(=O)c3ccc(-c4ccccc4)cc3)n2Cc2ccco2)cc1	.	-3	-1	-1	-5	-1
Cc1ccc(NC(=O)Nc2ccc3c(c2)OCO3)nc1	1	0	2	13*	6	-1
CCc1nccn1CCC(=O)N1CCc2c([nH]c3ccccc23)C1CC(C)C (stereo not given)	1	5.6*	0	2	2	0
Cc1ccc(-n2ncc3c(SCC(N)=O)ncnc32)cc1C	4.3*	5	2	8	2	0
C=CCn1c(SCC(=O)Nc2ccc(F)cc2F)nc2c([nH]c3ccccc32)c1=O	0	3	-1	1	-2	1.9*
Cc1noc(C)c1NC(=O)N(C)C[C@H]1OCCCC[C@@H](C)Oc2ccc(NC(=O)Nc3ccc(F)cc3)cc2C(=O)N([C@@H](C)CO)C[C@H]1C	5.1*	-1	0	-1	-5	-2
O=C1C2C3c4ccccc4C(c4ccccc43)[C@@H]2C(=O)N1c1nc(-c2ccccc2)cs1 (stereo not given in full)	5.0*	-2	0	4	0	-1
CCOc1ncccc1C(=O)OCC(=O)Nc1c(C)cc(C)cc1C	0	-1	0	-1	2	0
Clc1ccccc1-c1nnc2sc(-c3ccc4c(c3)OCO4)nn12	0	-1	-2	2	1	-1
O=C(CN(C(=O)Cn1nnc(-c2cccs2)n1)c1ccc2c(c1)OCCO2)NCC1CCCO1 (stereo not given)	-2	-3	-1	-1	-2	-1
CCOC(=O)c1csc(NC(=O)C2CCCN(S(=O)(=O)c3cccs3)C2)n1 (stereo not given)	.	-4	-1	1	-5	-2
O=C(NCCCN1CCCC1=O)c1cccc(S(=O)(=O)N2CCCCC2)c1	0	3	4.4*	3	0	-1
O=C(CN1C(=O)CCSc2ccccc21)Nc1ccc(Cl)cc1	.	1	-1	-3	-5	-1
CCc1ccc(-c2csc3ncn(CC)c(=O)c23)cc1	0	-1	0	-3	-2	18*
NC(=O)[C@@H]1CCCN1C(=O)c1cc(COc2ccc3c(c2)CCCC3)on1	0	1	4.5*	7	1	0
Cc1cccc(C)c1NC(=O)C(c1ccncc1)n1c(=O)c(-c2cc3ccccc3[nH]2)nc2ccccc21 (stereo not given)	.	6.4*	2	11*	-2	1.0*
CC(=O)NS(=O)(=O)c1ccc(NS(=O)(=O)c2ccc3ccccc3c2)cc1	4.7*	0	0	0	-1	-1
C[C@@H]1[C@@H](O)C[C@@]2(C[C@H](O)c3cc(Cl)ccc3O2)O[C@H]1c1ccccc1Cl	.	-2	-1	-2	-4	-1
O=C(c1cc(-c2ccc(Cl)cc2)on1)N1CCOCC1	1	4	4.0*	12*	1	0
COC(=O)C1=C(C)N(Cc2ccccc2C(F)(F)F)C(=NCc2ccc(OC)cc2)NC1c1ccc(F)cc1 (stereo not given)	.	-2	-1	4	0	-1
O=C(c1ccc([N+](=O)[O-])cc1)N1CCOCC1	0	-1	0	0	4	8.9*
CC(C)(C)c1ccc(-c2nnc(SCC3CCCCO3)n2-c2ccc(Cl)cc2)cc1 (stereo not given)	.	-1	-1	4	-4	-1
SMILES	DAX1 inh-1	hcDAF-12 act	DAX1 inh-2	hgDAF12 agonist	SMARCA2 activ	ssDAF12 agonist
c1ccc(Nc2c(-c3ccco3)nc3ccccn23)cc1	-1	6.0*	0	-4	1	0
CC(C)C(=O)Nc1ccc2nn(-c3ccc(F)cc3)nc2c1	0	.	.	.	.	.
CCOc1ccccc1C(=O)Nc1ccc(C(=O)NCC2COc3ccccc3O2)cc1 (stereo not given)	.	-3	-1	-5	-6	-1
CCC(C(=O)O)n1c2ccccc2c2cn[nH]c(=O)c21 (stereo not given)	-1	5	0	1	-3	1.0*
COc1ccc2c3n([n+]([O-])c2c1)CCN=C3c1ccc(C)cc1	1	5.6*	0	3	6	1.1*
CCC(C)[C@H](NC(=O)C1CC(=O)N(c2ccc(OC)cc2)C1)C(=O)NC1CCCC1 (stereo not given in full)	0	0	0	0	8.0*	-1
COc1cccc(CNC(=S)OC2CCC23CCC(c2ccccc2)CC3)c1 (stereo not given)	.	-1	-1	-1	-2	-1
O=c1c(-c2cccc([N+](=O)[O-])c2)[n+]([O-])c2ccccc2n1O	6.5*	1	0	2	-3	-1
C(=N\N=C\c1cccnc1)/c1cccnc1	0	.	.	.	.	.
O=C(Cc1cn(Cc2ccccc2)c2ccccc12)Nc1ccc(Nc2cccnc2)c(Br)c1	.	-3	-1	1	-4	-2
C[C@@H](NC(=O)c1ccc(C#Cc2cccc(F)c2)cn1)C(C)(C)O	.	-2	-1	1	1	-1
CCCC(=O)N1CCC1(C)C(=O)Nc1cc(-c2ccccc2)nn1C (stereo not given)	.	3	3.9*	12*	5	0
Cc1ccc(C(=O)Nc2ccsc2C(=O)O)cc1	1	5	2	6	7	0
Brc1cccc(-c2nc3c4ccccc4ccn3c2Cc2ccsc2)c1	.	4	2	5	1	1.8*
CC[C@H](NC(=O)[C@@H](Cc1ccccc1)NC(=O)[C@H]1O[C@@H](n2cnc3c(=O)[nH]c(N)nc32)[C@H](O)[C@@H]1O)c1ccccc1	.	-3	1	1	-1	-1
CCCSc1nc2c(cnn2-c2ccccc2)c(=O)n1N	1	5.8*	1	13*	4	-1
CCCCn1c(N)c(N(CC(C)C)C(=O)CCCn2c(=O)oc3ccccc32)c(=O)[nH]c1=O	4.3*	-1	0	1	-3	-1
COc1ccccc1NC(=O)N(CCN1CCCC1)Cc1cc2cc(C)ccc2[nH]c1=O	0	2	1	2	1	-1
Cc1cccc(N(C)C(=O)COc2cc(=O)n(C)c3ccccc23)c1	3	0	-1	-1	-1	-1
COC(=O)c1cccc(Cn2ccc3ccc(-c4ccc5ccn(C(=O)c6cccc(OC)c6)c5c4)cc32)c1	.	1	-2	-1	-1	-1
COCC(C)NC(=O)NC(=O)c1ccc(Cl)cc1 (stereo not given)	0	0	2	0	1	1.1*
